# ChEMBL document CHEMBL1157539, “Thousands of chemical starting points for antimalarial lead identification” (Nature, 2010)
# Test system: HepG2
# Test: GSK_TCMDC: Percent inhibition of human HepG2 cell line. Test compounds present at 10uM.
# Format: functional
row,Structure (SMILES),Inhibition
1,COc1ccc2nc(C)cc(Nc3ccc(Cl)c(Cl)c3)c2c1,30%
2,Cl.Nc1nc(Nc2ccc(Cl)cc2)nc2ccccc12,6%
3,CC(C)CCCC(C)NC[C@@H](O)[C@H](Cc1ccccc1)NC(=O)c1cc(N2CCCC2=O)cc(N(c2ccccc2)S(C)(=O)=O)c1 (some centres not stated),17%
4,CCN(CC)CCCOC(=O)c1ccc2c(c1)-c1ccc(C(=O)OCCCN(CC)CC)c3cccc-2c13.Cl,22%
5,Cc1cc(N(C)C)nc(Nc2ccc(NC(=O)c3ccccc3C)cc2)n1,0%
6,CS(=O)(=O)CCNCc1nc(-c2ccc3ncnc(Nc4ccc(OCc5ccccc5)c(Cl)c4)c3c2)cs1.Cl,13%
7,CN(CCCN(C)c1cc(NC(=O)c2ccc(F)cc2)ccn1)Cc1cccc(F)c1.O=C(O)C(F)(F)F,0%
8,Cc1cccc(NC(=O)Nc2cccc(-c3ccc(-c4nc5cc(C(F)(F)F)ccc5[nH]4)cc3)c2)c1,44%
9,CC(=O)c1ccc2nc[nH]c(=O)c2c1,79%
10,O=C(NCc1ccccc1)NC(CCCN1CCC(Oc2cccc(Cl)c2)CC1)c1ccc(Cl)c(Cl)c1 (configuration not stated),15%
11,Oc1ccc2[nH]cc(C3CCN(CCCCCCCCCN4CCC(c5c[nH]c6ccc(O)cc56)CC4)CC3)c2c1,22%
12,CC(C)n1c(C2CCN(CC3CCN(C(=O)/C=C/c4ccc(Cl)c(Cl)c4)CC3)CC2)nc2ccccc21,36%
13,CC1CN(Cc2ccc(-c3ccc(-c4nc5cc(F)ccc5[nH]4)cc3)cc2)CC(C)O1.O=C(O)C(F)(F)F (configuration not stated),40%
14,CCNC(=O)Nc1ccc(-c2cccc(-c3nc4cccc(C)c4[nH]3)c2)cc1,16%
15,Cc1cnc2cc3c(cc2c1N1CCN(C)CC1)NCC3,12%
16,COc1cccc(C2(c3cccc(OC)c3)N=C(N)N(CCCc3ccccc3)C2=O)c1.O=CO,3%
17,CCn1cc(C=C2Oc3c(ccc(O)c3CN3CCCCC3)C2=O)c2cc(OC)ccc21,0%
18,Cn1c(Sc2ncnc3sccc23)nc2ccccc21,0%
19,CNC(=O)C1Cc2c([nH]c3ccc(Cl)cc23)C2(CCN(CCc3ccccc3)CC2)N1 (configuration not stated),2%
20,O=S(=O)(Nc1ccc(CCN2CCC(N3CCCCC3)CC2)cc1)c1ccc(Cl)cc1,23%
21,Cc1nc(N)nc(N)c1-c1ccc(Br)cc1,46%
22,CCCCCn1c(Sc2ccc(C#N)c([N+](=O)[O-])c2)nnc1-c1ccc(Cl)cc1,18%
23,COc1ccc(C=NN=c2c3ccccc3[nH]c3ccccc23)c2ccccc12,9%
24,CCCCC(=O)Nc1nc2ccc([N+](=O)[O-])cc2s1,9%
25,Cc1cccc2nc(-c3ccc(-c4ccc(CNCC(C)C)cc4)cc3)[nH]c12.O=C(O)C(F)(F)F,14%
26,Cc1ccc(NC(=O)Nc2ccccc2)cc1-c1ccc(C(=O)Nc2ccncc2)cc1,67%
27,Cc1ccc(NC(=O)c2c(C)noc2-c2snnc2C)cc1,1%
